# Assay results as given in PubChem BioAssay (EPA / NIEHS).
# Calls of active or inactive are those of the source. The calls were made as follows: active = hit-call score of the fitted dose curve at least 0.9, where 1 is the maximum; inactive = score below 0.9.
# Key:
# [1] = APR_HepG2_P-H2AX_72hr: Apredica 72-hour HepG2 Assay for H2AX Phosphorylation (AID 2282916); conditions: imaging, actives raise or lower the signal;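 also: phospho-histone H2A.x immunostain intensity per cell marking DNA damage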
# Outline: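 Phospho-histone H2A.x immunofluorescence, multiplexed with Hoechst and c-Jun, quantified by high-content imaging. Compounds applied to HepG2 for 72 h across ten concentrations (0.39–200 uM, 0.5% DMSO), in duplicate; DMSO baseline.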
# [2] = APR_HepG2_MitoMembPot_72hr: Apredica 72-hour HepG2 Assay for Mitochondrial Membrane Potential (AID 2282917); conditions: imaging, actives raise or lower the signal
# Outline: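 Membrane potential read by MitoTracker Red CMXRos (250 nM, 30 min, pre-fixation) fluorescence imaging of HepG2 after 72 hr exposure. Ten concentrations, 0.39–200 uM, duplicate wells, 0.5% DMSO; fitted in both directions against DMSO baseline.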
# [3] = APR_HepG2_MitoticArrest_72hr: Apredica 72-hour HepG2 Assay for Mitotic Arrest (AID 2282918); conditions: high-content imaging, actives raise or lower the signal
# Outline: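 Mitotic arrest in HepG2 is scored from phospho-histone H3 staining after 72 hr dosing across 0.39–200 uM, with DMSO at 0.5% v/v. Nuclei are identified by Hoechst 33342 and fluorescence intensity is quantified per cell.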
# [4] = APR_HepG2_MicrotubuleCSK_72hr: Apredica 72-hour HepG2 Assay for Microtubule CSK Stabilty (AID 2282919); conditions: HepG2 microtubule cytoskeleton, high-content imaging, actives raise or lower the signal
# Outline: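 High-content imaging of alpha-tubulin staining in fixed HepG2 cells after 72 hr treatment with ten concentrations from 0.39 to 200 uM (0.5% DMSO). Fitting was bidirectional against DMSO; taxol served as positive control.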
# [5] = APR_HepG2_P-H2AX_24hr: Apredica 24-hour HepG2 Assay for H2AX Phosphorylation (AID 2282920); conditions: high-content imaging, actives raise or lower the signal
# Outline: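 Signal comes from a FITC-labeled secondary detecting phospho-histone H2A.x in fixed HepG2 cells, quantified by automated imaging at 20x. Dosing ran 24 hr across 0.39–200 uM with 0.5% v/v DMSO.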
# [6] = APR_HepG2_StressKinase_72hr: Apredica 72-hour HepG2 Assay for Stress Kinase (AID 2282921); conditions: HepG2 stress kinase (phospho-c-Jun) imaging, actives raise or lower the signal
# Outline: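 Stress kinase signal is phospho-c-Jun immunofluorescence (1:500 primary, Cy3 secondary) in fixed, permeabilized human HepG2 cells imaged at 20x. Exposure lasted 72 hr over ten concentrations from 0.39 to 200 uM, 0.5% DMSO, in duplicate. Bidirectional fit versus DMSO.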
# [7] = APR_HepG2_StressKinase_24hr: Apredica 24-hour HepG2 Assay for Stress Kinase (AID 2282922); conditions: HepG2 stress kinase (phospho-c-Jun) imaging, actives raise or lower the signal
# Outline: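 High-content imaging of phospho-c-Jun immunofluorescence in fixed, permeabilized HepG2 cells after 24 h dosing. Ten concentrations, 0.39 to 200 uM, run in duplicate at 0.5% v/v DMSO; gain or loss of signal versus DMSO.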
# [8] = APR_HepG2_p53Act_72hr: Apredica 72-hour HepG2 Assay for p53 Activation (AID 2282923); conditions: high-content imaging, actives raise or lower the signal;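 also: average cellular p53 protein immunofluorescence intensity in HepG2 cells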
# Outline: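 After 72 h with compound (ten points, 0.39 to 200 uM, final DMSO 0.5% v/v), fixed HepG2 cells were labelled with sheep anti-p53 and Hoechst 33342 and imaged; gain or loss versus DMSO scored.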
# [9] = APR_HepG2_MitoMass_72hr: Apredica 72-hour HepG2 Assay for Mitochondrial Mass (AID 2282924); conditions: high-content imaging, actives raise or lower the signal;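 also: MitoTracker Red CMXRos stain intensity per cell imaged as mitochondrial mass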
# Outline: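 Readout is imaged MitoTracker Red (250 nM, 30 min, pre-fixation) signal, fitted bidirectionally against DMSO baseline. Human HepG2 liver cells received compound 0.39–200 uM in duplicate for 72 hr, final DMSO 0.5%.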
# [10] = APR_HepG2_NuclearSize_72hr: Apredica 72-hour HepG2 Assay for Nuclear Size (AID 2282925); conditions: high-content imaging, actives raise or lower the signal
# Outline: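 Nuclear size was read by high-content imaging of Hoechst 33342 stain after formaldehyde fixation. Compounds ran 72 h on HepG2 at 0.39 to 200 uM, with final DMSO 0.5% v/v. Curves fitted both directions relative to DMSO control.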
# [11] = ATG_CRE_CIS: Attagene CIS-FACTORIAL HepG2 Assay for human cAMP Responsive Element (CRE) binding protein 3 (AID 2282926); conditions: HepG2 CRE cis-reporter, Attagene multiplexed mRNA; actives raise or lower the signal
# Outline: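 Cells carrying cis-regulated reporter constructs respond through their own endogenous factors. After 24 h treatment, RNA is reverse-transcribed, amplified, labelled and sized by capillary electrophoresis; up- and down-regulation are both scored against vehicle.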
# [12] = biological target: CCAAT/enhancer-binding protein beta (Homo sapiens) (UniProt P17676); experiment: ATG_C_EBP_CIS: Attagene CIS-FACTORIAL HepG2 Assay for human CCAAT/Enhancer Binding Protein (C/EBP) beta (AID 2282927); conditions: HepG2 Attagene cis-factorial transcription factor reporter; actives raise or lower the signal
# Chain of CCAAT/enhancer-binding protein beta (Homo sapiens) (P17676 whole entry, looked up): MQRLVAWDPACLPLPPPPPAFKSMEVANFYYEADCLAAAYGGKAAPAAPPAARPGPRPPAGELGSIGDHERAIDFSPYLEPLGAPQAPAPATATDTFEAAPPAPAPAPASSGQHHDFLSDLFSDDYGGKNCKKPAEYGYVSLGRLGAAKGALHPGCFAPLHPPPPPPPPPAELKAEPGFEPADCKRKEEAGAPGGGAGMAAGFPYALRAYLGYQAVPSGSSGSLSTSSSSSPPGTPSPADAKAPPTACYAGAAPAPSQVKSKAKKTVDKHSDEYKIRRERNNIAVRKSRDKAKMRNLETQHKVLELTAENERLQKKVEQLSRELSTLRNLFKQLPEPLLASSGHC
# Outline: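 Endogenous transcription factor activity in human liver HepG2 cells is inferred from induction of a CEBPB-linked reporter mRNA. Exposure lasts 24 h; activity is fitted in both directions relative to DMSO.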
# [13] = ATG_CMV_CIS: Attagene CIS-FACTORIAL HepG2 Assay for human CMV (Internal Marker) (AID 2282928); conditions: HepG2 CMV promoter reporter, transcription factor profiling; actives raise or lower the signal;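 also: endpoint acts as a background internal control marker rather than a target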
# Outline: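 Fluorescence intensity of RT-PCR-derived reporter fragments, resolved by capillary electrophoresis, gives the signal. HepG2 liver cells bearing transfected cis-element reporters were treated 24 h; activity in either direction was fit relative to DMSO-treated controls.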
# [14] = ATG_DR4_LXR_CIS: Attagene CIS-FACTORIAL HepG2 Assay for human Liver X Receptor (LXR), DR4 submotif (AID 2282929); conditions: HepG2 Attagene DR4 cis-reporter, mRNA transcription; actives raise or lower the signal
# Outline: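 Fluorescence intensity of labelled reporter cDNA fragments, separated by capillary electrophoresis, gives the signal. HepG2 cells bearing cis-regulated reporter constructs were treated 24 h; activity fitted bidirectionally relative to DMSO negative control.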
# [15] = biological target: Aryl hydrocarbon receptor (Homo sapiens) (UniProt P35869); experiment: ATG_Ahr_CIS: Attagene CIS-FACTORIAL HepG2 Assay for human Aryl Hydrocarbon Receptor (Ahr) (AID 2282930); conditions: HepG2 AhR cis-factorial reporter transcription; actives raise or lower the signal
# Chain of Aryl hydrocarbon receptor (Homo sapiens) (P35869 whole entry, looked up): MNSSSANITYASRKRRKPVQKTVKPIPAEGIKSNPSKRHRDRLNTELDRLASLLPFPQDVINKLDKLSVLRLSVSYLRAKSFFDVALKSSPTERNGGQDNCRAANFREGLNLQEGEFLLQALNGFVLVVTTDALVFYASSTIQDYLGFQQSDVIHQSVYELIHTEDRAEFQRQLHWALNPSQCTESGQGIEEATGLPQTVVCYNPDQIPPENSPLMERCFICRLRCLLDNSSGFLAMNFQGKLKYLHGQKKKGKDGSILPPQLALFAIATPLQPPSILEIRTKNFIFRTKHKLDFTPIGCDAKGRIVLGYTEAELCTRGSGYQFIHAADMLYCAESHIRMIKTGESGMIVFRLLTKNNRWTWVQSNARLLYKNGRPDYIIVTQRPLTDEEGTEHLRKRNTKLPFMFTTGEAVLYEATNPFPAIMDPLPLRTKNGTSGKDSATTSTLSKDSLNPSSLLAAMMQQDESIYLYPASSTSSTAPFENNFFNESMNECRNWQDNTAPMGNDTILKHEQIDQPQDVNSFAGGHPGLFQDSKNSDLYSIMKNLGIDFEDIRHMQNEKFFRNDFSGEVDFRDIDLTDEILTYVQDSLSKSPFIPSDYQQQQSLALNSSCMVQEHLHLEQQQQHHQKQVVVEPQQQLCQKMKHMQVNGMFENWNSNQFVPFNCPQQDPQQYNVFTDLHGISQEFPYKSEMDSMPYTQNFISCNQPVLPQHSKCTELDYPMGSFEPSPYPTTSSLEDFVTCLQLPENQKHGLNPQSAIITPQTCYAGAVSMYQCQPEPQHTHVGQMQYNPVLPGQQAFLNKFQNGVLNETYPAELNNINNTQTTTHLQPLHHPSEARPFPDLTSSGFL
# Outline: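 Transient MRTU transfection of HepG2 → 24 h compound exposure → total RNA, oligo(dT) RT → PCR, 6-FAM extension, HpaI cut → CE fluorescence. DMSO = baseline; bidirectional curve fit.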
# [16] = ATG_AP_1_CIS: Attagene CIS-FACTORIAL HepG2 Assay for human Activator Protein 1 (AP-1) (AID 2282931); conditions: HepG2 Attagene cis-factorial AP-1 reporter mRNA; actives raise or lower the signal
# Outline: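 Multiplexed HepG2 reporter assay, 24 h dosing. mRNA induction detected by RT-PCR plus capillary electrophoresis. Activity fitted in both directions against DMSO.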
# [17] = ATG_AP_2_CIS: Attagene CIS-FACTORIAL HepG2 Assay for human Activator Protein 2 (AP-2) (AID 2282932); conditions: HepG2 AP-2 cis-reporter, Attagene transcription factor profiling; actives raise or lower the signal
# Outline: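 Endogenous transcription factor activity is reported through transfected multiplex reporter constructs in HepG2, after 24 h of compound exposure. Transcripts were quantified by RT-PCR and capillary electrophoresis of fluorescent fragments. Bidirectional fit against DMSO.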
# [18] = ATG_BRE_CIS: Attagene CIS-FACTORIAL HepG2 Assay for human Bone Morphogenetic Protein (BMP) Response Element (BRE) (AID 2282933); conditions: HepG2 BMP response element reporter, Attagene transcription factor profiling; actives raise or lower the signal
# Outline: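 Multiplexed cis-reporter assay, HepG2, 24 h exposure. mRNA from reporter units quantified via RT-PCR/CE; DMSO baseline; bidirectional curve fit.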
# [19] = biological target: Transcription factor E2F1 (Homo sapiens) (UniProt Q01094); experiment: ATG_E2F_CIS: Attagene CIS-FACTORIAL HepG2 Assay for human E2F Transcription Factor 1 (AID 2282935); conditions: HepG2 Attagene cis-reporter, E2F reporter RNA transcripts; actives raise or lower the signal
# Chain of Transcription factor E2F1 (Homo sapiens) (Q01094 whole entry, looked up): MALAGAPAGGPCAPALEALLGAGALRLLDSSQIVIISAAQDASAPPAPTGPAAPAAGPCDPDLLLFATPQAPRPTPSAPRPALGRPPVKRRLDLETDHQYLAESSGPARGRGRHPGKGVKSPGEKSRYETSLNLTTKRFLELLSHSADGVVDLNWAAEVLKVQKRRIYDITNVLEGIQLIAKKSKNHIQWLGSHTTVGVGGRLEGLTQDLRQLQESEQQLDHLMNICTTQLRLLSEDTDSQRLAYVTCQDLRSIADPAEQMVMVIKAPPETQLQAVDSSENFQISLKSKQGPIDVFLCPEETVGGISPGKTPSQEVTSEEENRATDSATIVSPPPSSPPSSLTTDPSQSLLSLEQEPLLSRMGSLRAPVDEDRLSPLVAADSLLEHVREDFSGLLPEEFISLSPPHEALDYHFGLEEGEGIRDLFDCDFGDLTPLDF
# Outline: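 Gain or loss of reporter transcript, fitted against DMSO, reflects E2F1-driven transcription. Transiently transfected HepG2 dosed 24 h before RNA isolation. Quantified by fluorescent RT-PCR products separated by capillary electrophoresis.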
# [20] = biological target: Retinoic acid receptor alpha (Homo sapiens) (UniProt P10276); experiment: ATG_DR5_RAR_CIS: Attagene CIS-FACTORIAL HepG2 Assay for human Retinoic Acid Receptor Alpha (RARE), DR5 submotif (AID 2282934); conditions: HepG2 Attagene cis-factorial RARE DR5 reporter, mRNA; actives raise or lower the signal
# Chain of Retinoic acid receptor alpha (Homo sapiens) (P10276 whole entry, looked up): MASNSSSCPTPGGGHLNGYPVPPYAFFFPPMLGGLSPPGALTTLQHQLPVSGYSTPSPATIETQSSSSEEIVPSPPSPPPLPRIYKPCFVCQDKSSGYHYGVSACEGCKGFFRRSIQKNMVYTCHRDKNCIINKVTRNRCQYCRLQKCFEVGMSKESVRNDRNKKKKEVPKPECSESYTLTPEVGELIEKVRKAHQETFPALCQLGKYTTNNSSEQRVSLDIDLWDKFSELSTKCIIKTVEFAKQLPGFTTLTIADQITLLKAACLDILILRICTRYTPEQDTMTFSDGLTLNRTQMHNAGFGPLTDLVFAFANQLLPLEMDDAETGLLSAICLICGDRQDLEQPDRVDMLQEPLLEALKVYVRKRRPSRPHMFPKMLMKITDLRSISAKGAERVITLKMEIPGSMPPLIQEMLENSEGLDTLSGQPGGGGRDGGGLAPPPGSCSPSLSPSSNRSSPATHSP
# Outline: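 Transient MRTU transfection of HepG2; 24 h compound treatment; TriZol RNA, oligo(dT) RT, PCR, FAM labelling, capillary electrophoresis. Bidirectional fit vs DMSO. Endogenous TF activity at DR5 RARE.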
smiles,measurement,setting,value
CC1(C(=O)Nc2ccc(O)c(Cl)c2Cl)CCCCC1,outcome,[1],inactive
same,outcome,[2],inactive
same,outcome,[3],inactive
same,AC50,[4],91.7 µM (active)
same,outcome,[5],inactive
same,outcome,[6],inactive
same,outcome,[7],inactive
same,outcome,[8],inactive
same,outcome,[9],inactive
same,outcome,[10],inactive
same,AC50,[11],10 µM (active)
same,outcome,[12],inactive
same,outcome,[13],inactive
same,outcome,[14],inactive
same,outcome,[15],inactive
same,AC50,[16],30 µM (active)
same,outcome,[17],inactive
same,AC50,[18],39.3 µM (active)
same,outcome,[19],inactive
Cc1ccn2nc(S(=O)(=O)Nc3c(F)cccc3F)nc2n1,outcome,[1],inactive
same,outcome,[2],inactive
same,outcome,[3],inactive
same,outcome,[4],inactive
same,outcome,[5],inactive
same,outcome,[6],inactive
same,outcome,[7],inactive
same,outcome,[9],inactive
same,outcome,[10],inactive
same,outcome,[11],inactive
same,outcome,[12],inactive
same,outcome,[13],inactive
same,outcome,[14],inactive
same,outcome,[15],inactive
same,outcome,[16],inactive
same,outcome,[17],inactive
same,outcome,[18],inactive
same,outcome,[20],inactive
same,outcome,[19],inactive
CCC(=NOC/C=C/Cl)C1=C(O)CC(C2CCOCC2)CC1=O (stereo not given),outcome,[1],inactive
same,outcome,[2],inactive
same,outcome,[3],inactive
same,outcome,[4],inactive
same,outcome,[5],inactive
same,outcome,[6],inactive
same,outcome,[7],inactive
same,outcome,[8],inactive
same,outcome,[9],inactive
same,outcome,[10],inactive
same,outcome,[11],inactive
same,outcome,[12],inactive
same,outcome,[13],inactive
same,outcome,[14],inactive
same,outcome,[15],inactive
same,outcome,[16],inactive
same,outcome,[17],inactive
same,outcome,[18],inactive
same,outcome,[19],inactive
CCOP(=O)(SC(C)CC)N1CCSC1=O (stereo not given),outcome,[1],inactive
same,outcome,[2],inactive
same,outcome,[3],inactive
same,outcome,[4],inactive
same,outcome,[5],inactive
same,outcome,[6],inactive
same,outcome,[7],inactive
same,outcome,[9],inactive
same,outcome,[10],inactive
same,outcome,[11],inactive
same,outcome,[12],inactive
same,outcome,[13],inactive
same,outcome,[14],inactive
same,outcome,[15],inactive
same,outcome,[16],inactive
same,outcome,[17],inactive
same,outcome,[18],inactive
same,outcome,[20],inactive
same,outcome,[19],inactive
CCc1cccc(CC)c1N(COC)C(=O)CCl,outcome,[1],inactive
same,AC50,[2],31.1 µM (active)
same,outcome,[3],inactive
same,outcome,[4],inactive
same,AC50,[5],70.7 µM (active)
same,outcome,[6],inactive
same,outcome,[7],inactive
same,outcome,[9],inactive
same,outcome,[10],inactive
same,AC50,[11],3.04 µM (active)
same,AC50,[12],3.69 µM (active)
same,outcome,[13],inactive
same,outcome,[14],inactive
same,outcome,[15],inactive
same,AC50,[16],6.1 µM (active)
same,outcome,[17],inactive
same,outcome,[18],inactive
same,outcome,[20],inactive
same,outcome,[19],inactive
